# Experimental data from PubChem BioAssay AID1211 (NMMLSC, 2008).
# Active and inactive are the calls of the source. The rule behind the calls is not given here.
# Molecular target: Estrogen receptor (Homo sapiens) (UniProt P03372)
# Assay: ERalpha ligand binders by competition, primary screen, cell-based, Cos7 ERalpha-GFP, flow cytometry (AID 1211);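 note: 0% = DMSO vehicle wells and 100% = no E2-Alexa633 signal left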
# Details: fluorescent ligand competition, stronger effect = higher value
# Chain of Estrogen receptor (Homo sapiens) (P03372 whole entry, looked up): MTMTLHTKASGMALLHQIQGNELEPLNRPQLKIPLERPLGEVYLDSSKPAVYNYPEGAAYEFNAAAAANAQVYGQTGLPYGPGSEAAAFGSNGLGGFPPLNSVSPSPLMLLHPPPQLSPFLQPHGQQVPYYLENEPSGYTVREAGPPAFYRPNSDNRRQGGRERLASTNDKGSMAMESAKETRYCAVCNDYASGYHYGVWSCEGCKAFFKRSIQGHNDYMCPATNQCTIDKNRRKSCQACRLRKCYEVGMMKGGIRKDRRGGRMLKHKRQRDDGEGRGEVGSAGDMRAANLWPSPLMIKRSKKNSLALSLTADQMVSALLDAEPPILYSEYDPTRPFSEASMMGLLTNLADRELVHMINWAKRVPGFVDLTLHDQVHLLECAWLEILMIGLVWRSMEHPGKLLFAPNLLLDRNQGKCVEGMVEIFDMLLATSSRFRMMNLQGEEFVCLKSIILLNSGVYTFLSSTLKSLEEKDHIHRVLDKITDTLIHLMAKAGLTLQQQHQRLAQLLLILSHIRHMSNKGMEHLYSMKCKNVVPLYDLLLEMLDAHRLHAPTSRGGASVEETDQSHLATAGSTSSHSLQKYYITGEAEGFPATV
Compound,inhibition of ligand binding (at 10 µM),"inhibition of ligand binding (binding inhibition, at 0.1 µM) [%]"
O=C(Nc1ccccc1[N+](=O)[O-])C1=C(O)CCn2c1nc1ccccc12,20% (inactive),37
COc1ccc(C2C=C(c3ccc(Cl)cc3)Nc3nc(NC(C)=O)nn32)cc1 (stereo not given),42% (inactive),22
Oc1ccc(-c2nc3ccc4ccccc4c3c3c2CCC3)cc1O,41% (inactive),44
O=C(c1cccs1)N1N=C(c2ccc(O)cc2)CC1c1ccccc1 (stereo not given),58% (inactive),17
O=S(=O)(NCc1csc(-c2cccnc2)n1)c1cccs1,22% (inactive),5
Cn1c(SCc2cc(=O)n3cc(Br)ccc3n2)nnc1C1COc2ccccc2O1 (stereo not given),19% (inactive),27
CCCCNS(=O)(=O)c1ccc(NC(=O)C(Sc2ccccc2)c2ccccc2)cc1 (stereo not given),25% (inactive),21
O=c1cc(-c2ccc(O)c(-c3c(O)cc(O)c4c(=O)cc(-c5ccc(O)cc5)oc34)c2)oc2cc(O)cc(O)c12,24% (inactive),9
COc1ccc(C2Nc3ccccc3C(=O)N2c2ccccc2)cc1COc1ccccn1 (stereo not given),17% (inactive),58
Cc1ccc(C)c(/C(O)=C2/C(=O)C(=O)N(CCN3CCOCC3)C2c2ccco2)c1 (stereo not given),0% (inactive),52
CN(/N=C/c1cccnc1)c1cnn(-c2ccc(F)c(Cl)c2)c(=O)c1Cl,24% (inactive),15
CN1CCc2cccc3c2[C@@H]1Cc1ccc(O)c(O)c1-3,42% (inactive),6
COc1ccccc1N1CCN(C(=O)c2cc3c(s2)CCC3)CC1,41% (inactive),55
COc1cc2c(cc1O)C(Cc1ccc(O)cc1)NCC2 (stereo not given),34% (inactive),8
COc1ccc2nc3oc(C(=O)N4CCN(c5cccc(C(F)(F)F)c5)CC4)cc3cc2c1,45% (inactive),19
Cc1c(C(=O)OCc2ccccc2)[nH]c2c1C(=O)CC(c1ccco1)C2 (stereo not given),37% (inactive),24
CC1CCc2c(sc(NC(=O)c3ccc(Cn4cc([N+](=O)[O-])cn4)o3)c2C#N)C1 (stereo not given),44% (inactive),39
Cc1ccc(/C=c2\sc3nc(-c4ccco4)nn3c2=O)o1,37% (inactive),26
Cc1ccc(C(=O)Nc2nc(-c3cccnc3)cs2)o1,29% (inactive),20
COCc1cc(=O)n2c(-c3ccc(C)cc3)n[nH]c2n1,40% (inactive),62

Compound,inhibition of ligand binding (at 10 µM),"inhibition of ligand binding (binding inhibition, at 0.1 µM) [%]"
Cc1nnc(N/N=C/c2ccc(O)c([N+](=O)[O-])c2)[nH]c1=O,32% (inactive),20
Cc1cc(N)ccc1N=Nc1c(C)n(C)n(-c2ccccc2)c1=O,44% (inactive),3
COC(=O)c1ccc2c(=O)n(CC3CCCO3)c(SCC(=O)Nc3ccccc3Cl)nc2c1 (stereo not given),45% (inactive),37
O=S(=O)(NCCc1csc(-c2cccnc2)n1)c1ccc(Cl)s1,72% (active),35
Cc1noc(C)c1COc1ccc(C(=O)OCC(=O)N2c3ccccc3NC(=O)C2(C)C)cc1,59% (inactive),16
CCOC(=O)c1c(C)[nH]c(C)c1C(=O)CSc1nnc(-c2cc(OC)c(OC)c(OC)c2)o1,57% (inactive),38
COc1ccc(C2Nc3ccccc3C(=O)N2c2ccccc2)cc1CSc1ccccn1 (stereo not given),44% (inactive),17
O=C(NC1CCN(C(=O)N2c3ccccc3Sc3ccccc32)CC1)c1ccccc1Cl,36% (inactive),37
O=C(Nc1ccc(N2CCCC2)cc1)C(c1ccccc1)c1ccccc1,63% (inactive),7
CC1(C)OC(C)(C)/C(=C/Nc2ccc(O)cc2)C1=O,10% (inactive),12
Nc1ccc(N2CCN(C(=O)c3ccco3)CC2)cc1,28% (inactive),33
COC(=O)c1c(-c2ccncc2)csc1NC(=O)c1ccoc1C,41% (inactive),25
COc1cc(-c2nc3ccc4ccccc4c3c3c2CCC3)ccc1O,46% (active),87
CN1C(=O)CC(C(=O)O)SC1=Nc1cc(Cl)c(O)c(Cl)c1 (stereo not given),17% (inactive),51
O=C(Oc1ccc(-c2cnc3ccccc3n2)cc1)c1ccc(Br)o1,58% (inactive),1
O=C(CSc1nnnn1-c1ccccc1)Nc1nsc(-c2ccc(Cl)cc2)n1,47% (inactive),8
Cc1ccc(S(=O)(=O)N2CCCCC2)cc1C(=O)Nc1ncn[nH]1,21% (inactive),7
Cc1c(Cl)cccc1NS(=O)(=O)c1ccc2c(c1)C1C=CCC1C(c1ccc(C(=O)O)cc1)N2 (stereo not given),55% (inactive),1
CC1(C)Cc2c(sc3c4nnnn4c4nnnn4c23)CO1,12% (inactive),21
CSc1ccc(S(=O)(=O)Nc2cccc(F)c2)cc1,45% (inactive),54
